ChEMBL document CHEMBL3988442, “University of Dundee, Small-Polar-MMV Screening Library” (2021)

Columns and labels:
[1] = target: T1, Aspartate--tRNA(Asp/Asn) ligase (Mycobacterium tuberculosis (strain ATCC 25618 / H37Rv)) (UniProt P9WFW3); experiment: Assay for Asp RNA synthetase-1 from Mycobacterium tuberculosis; type: functional; set-up: scale not given: direction of the effect not stated beside the values; conditions: 30 µM; note: in the data most compounds retested in dose-response had high values
T1 sequence (whole entry): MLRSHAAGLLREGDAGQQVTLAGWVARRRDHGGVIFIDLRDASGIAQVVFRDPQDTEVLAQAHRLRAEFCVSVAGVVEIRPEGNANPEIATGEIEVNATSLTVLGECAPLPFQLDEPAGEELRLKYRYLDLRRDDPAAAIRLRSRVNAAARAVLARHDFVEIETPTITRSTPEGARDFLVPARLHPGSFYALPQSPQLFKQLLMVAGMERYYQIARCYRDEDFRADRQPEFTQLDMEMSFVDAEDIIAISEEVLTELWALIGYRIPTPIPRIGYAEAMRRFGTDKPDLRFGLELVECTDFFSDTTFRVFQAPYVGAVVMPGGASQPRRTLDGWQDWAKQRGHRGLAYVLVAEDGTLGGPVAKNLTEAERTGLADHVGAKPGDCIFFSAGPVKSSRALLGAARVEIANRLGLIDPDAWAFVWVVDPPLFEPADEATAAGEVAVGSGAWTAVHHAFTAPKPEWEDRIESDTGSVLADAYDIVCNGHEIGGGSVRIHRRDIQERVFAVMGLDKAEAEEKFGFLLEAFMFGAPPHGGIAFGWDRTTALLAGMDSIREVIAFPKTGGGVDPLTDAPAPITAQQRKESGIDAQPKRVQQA

[2] = target: Shiga toxin 2 (Escherichia coli O157:H7) (UniProt P09385+P09386); experiment: E. coli 0.157:H7 Shiga Toxin SOP - stx2 screening assay; type: functional; set-up: scale not given: direction of the effect not stated beside the values; conditions: 30 µM

| Structure (SMILES) | Percent Effect [1] [%] | Percent Effect [2] [%] |
| --- | --- | --- |
| Cn1ccc(C(=O)N2CCN(CCc3ccccc3)CC2)cc1=O | -1.76 | -19.1 |
| CCc1ncc2c(n1)CN(Cc1nc(-c3ccsc3)oc1C)CC2 | 2.25 | 25.2 |
| O=C(CCc1ccccn1)N1CCc2cc(Cl)cc(Cl)c2C1 | 15.8 | -69.6 |
| CCc1nc(C)c([C@H]2CN(C)C[C@@H]2C(=O)Nc2ccc(OC)cc2)[nH]1 | -1.19 | 9.62 |
| O=C(CS(=O)(=O)CC1CCCCC1)NC1CCCCNC1=O (stereo unspecified) | -4.37 | -23 |
| CCc1ncc2c(n1)CN(CC(=O)Nc1nnc(C)s1)CC2 | 4.25 | -18.6 |
| CC(C)c1nnc(NC(=O)NCc2ccnc(N(C)C)c2)s1 | -3.25 | -21.8 |
| CCc1cnc(CN(C)C2CCN(CCS(C)(=O)=O)C2)o1 (stereo unspecified) | 0.585 | -7.2 |
| O=c1oc(-c2ccc(F)cc2)nn1CN1CCN(C2CCCC2)CC1 | 0.546 | -2.79 |
| Cc1ncccc1O[C@H]1CCN(C(=O)Cc2cccs2)CC[C@@H]1O | -2.28 | -7.15 |
| COCCOCc1cccc(NC(=O)N2CCCC2c2ccncc2)c1 (stereo unspecified) | -1.56 | 18.6 |
| COC(=O)[C@H](C)NC(=O)c1cc(-c2cccc(Cl)c2)no1 | 0.419 | 5.33 |
| Cc1ccc2cc(CNCCCO)c(=O)[nH]c2c1 | -1.41 | -9.65 |
| C[C@@H]1CN(C(=O)c2ccc(C#N)nc2)C[C@@]1(O)C1CC1 | 0.0335 | -1.27 |
| CCOc1cccc(NS(=O)(=O)c2cc(C)c(C(=O)O)s2)c1 | 1.62 | -10.3 |
| Cc1nnc(CN2CCC(N(C)Cc3nnc(C4CC4)n3C)C2)o1 (stereo unspecified) | -1.43 | 18.5 |
| Cc1cccc(C)c1OCCNC(=O)NC(C)c1nncn1C (stereo unspecified) | -2.19 | -46.4 |
| CCN(CC1CCOC1)C(=O)c1ccccc1N1CCOCC1 (stereo unspecified) | -0.562 | 23.4 |
